Paper PMC5540273 (PLoS ONE, 2017)

What was measured:
Settings in all cases: concentration: 1 μM, replicates: in singlicate; n = 1
[1] = tested on: PRKCH
[2] = tested on: PRKCI
[3] = tested on: PRKCQ
[4] = tested on: PRKD1
[5] = tested on: PRKD2
[6] = tested on: PRKD3
[7] = tested on: PRKG1
[8] = tested on: PRKG2
[9] = tested on: T1, PRKR
T1 construct: gene EIF2AK2

[10] = tested on: PRKX
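Further: KINOMEscan kinase panel screen.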

SMILES | %Inh [1] [%] | %Inh [2] [%] | %Inh [3] [%] | %Inh [4] [%] | %Inh [5] [%] | %Inh [6] [%] | %Inh [7] [%] | %Inh [8] [%] | %Inh [9] [%] | %Inh [10] [%]
FC(F)(F)c1ccccc1-c1cc(-c2c[nH]nc2-c2ccccn2)ccn1 [GW679396] | 11 | 32 | 0 | 12 | 5 | 100 | 18 | 0 | 0 | 0
Cc1c(Cn2c3ccccc3n3c(=O)cc(N4CCOCC4)nc23)cccc1C(F)(F)F [GSK2306394] | 22 | 9 | 10 | 0 | 10 | 27 | 28 | 0 | 25 | 30
Fc1ccc(-c2nn3cccc(F)c3c2-c2ccncc2)cc1 [GW475620] | 42 | 39 | 14 | 16 | 60 | 34 | 34 | 0 | 0 | 4
CC(C)c1ccc(O)cc1Nc1ccnc2ccc(C(F)(F)F)cc12 [GW482059] | 28 | 18 | 0 | 0 | 2 | 27 | 15 | 0 | 0 | 0
NS(=O)(=O)c1cccc(N/C=C2\C(=O)Nc3ccc(S(=O)(=O)Cc4c(Cl)cccc4Cl)cc32)c1 [GSK398099] | 0 | 6 | 0 | 0 | 0 | 17 | 0 | 100 | 0 | 12
Cc1cccc2c(-c3ccncn3)c(-c3ccc(F)cc3)nn12 [GW515532] | 33 | 26 | 9 | 3 | 0 | 32 | 8 | 0 | 0 | 5
Cc1ccc(NC(=O)c2ccc(Cl)cc2)cc1-c1ccc(C(=O)Nc2ccncc2)cc1 [GSK1398467] | 5 | 5 | 0 | 0 | 0 | 9 | 0 | 0 | 4 | 23
COC(=O)c1cccc(NC(=O)NC2CCN(c3ccnc(Nc4ccc(OC)cc4)n3)C2)c1 (stereo not shown) [GSK1379746] | 31 | 13 | 0 | 0 | 0 | 0 | 0 | 0 | 0 | 0
COC(=O)C(Cc1ccccc1)NC(=O)NC1CCN(c2ccnc(Nc3ccc(F)cc3)n2)C1 (stereo not shown) [GSK1379714] | 10 | 22 | 0 | 0 | 0 | 100 | 0 | 8 | 6 | 0
COc1cccc(NC(=O)Nc2ccc(C)c(-c3ccc(C(=O)Nc4ccncc4)cc3)c2)c1 [GSK1398474] | 14 | 16 | 19 | 6 | 0 | 0 | 0 | 50 | 0 | 26
COc1cccc(CNC(=O)NC2CCN(c3ccnc(Nc4ccc(F)cc4)n3)C2)c1 (stereo not shown) [GSK1379723] | 2 | 10 | 0 | 0 | 0 | 14 | 0 | 0 | 0 | 6
CCn1c(-c2ccccc2)nc2cnccc21 [SB-733416] | 3 | 8 | 44 | 0 | 1 | 0 | 0 | 0 | 0 | 5
COc1ccc(CSc2nnc(-c3ccc4ncsc4c3)o2)cc1C(F)(F)F | 0 | 0 | 10 | 17 | 7 | 11 | 0 | 0 | 3 | 0
c1ccc(-c2ccnc3[nH]ccc23)cc1 [SB-693578] | 0 | 13 | 0 | 0 | 0 | 0 | 0 | 2 | 0 | 0
CS(=O)(=O)Cc1ccc(Nc2nccc(-c3c(-c4cccc(NC(=O)C5CCCCC5)c4)nn4ncccc34)n2)cc1 [GSK350559] | 3 | 23 | 25 | 0 | 0 | 18 | 0 | 3 | 0 | 5
COc1ccc(Nc2nccc(N3CCC(NC(=O)c4cc5ccccc5s4)C3)n2)cc1 (stereo not shown) [GSK1379738] | 0 | 15 | 7 | 0 | 12 | 100 | 0 | 0 | 0 | 12

SMILES | %Inh [1] [%] | %Inh [2] [%] | %Inh [3] [%] | %Inh [4] [%] | %Inh [5] [%] | %Inh [6] [%] | %Inh [7] [%] | %Inh [8] [%] | %Inh [9] [%] | %Inh [10] [%]
COC(=O)C(NC(=O)NC1CCN(c2ccnc(Nc3ccc(F)cc3)n2)C1)c1ccccc1 (stereo not shown) [GSK1379712] | 0 | 24 | 3 | 0 | 14 | 4 | 0 | 0 | 0 | 12
Nc1nccc(-c2c(-c3ccc(F)cc3)ncn2C2CCN(Cc3ccccc3)CC2)n1 [SB-219980] | 0 | 0 | 0 | 0 | 3 | 0 | 0 | 0 | 0 | 0
CSc1ccc(-c2nc3n(c2-c2ccncc2)CCC3)cc1 [SKF-105561] | 0 | 37 | 0 | 27 | 4 | 0 | 0 | 0 | 0 | 0
Cc1ccc(NC(=O)Nc2ccc(Cl)c(C(F)(F)F)c2)cc1-c1ccc(C(=O)Nc2ccncc2)cc1 [GSK1398470] | 23 | 0 | 23 | 0 | 17 | 13 | 0 | 39 | 0 | 0
COc1ccc(CSc2nnc(-c3ccc4c(c3)CCO4)o2)cc1 | 0 | 0 | 0 | 0 | 31 | 0 | 0 | 0 | 0 | 0
O=c1cc(N2CCOCC2)nc2n(Cc3cccc(Cl)c3Cl)c3ccccc3n12 [GSK2299009] | 24 | 8 | 0 | 7 | 0 | 3 | 9 | 1 | 0 | 22
O=c1cc(N2CCOCC2)nc2n(Cc3ccccc3F)ccn12 [GSK2297428] | 18 | 1 | 0 | 0 | 0 | 0 | 0 | 0 | 0 | 0
O=C(Nc1n[nH]c2nc(-c3cccs3)c(Br)cc12)C1CCCC1 [SB-743341] | 21 | 21 | 32 | 7 | 0 | 23 | 4 | 0 | 0 | 0
Cn1cncc1C(=O)NC1CCN(c2ccnc(Nc3ccc(F)cc3)n2)C1 (stereo not shown) [GSK1379717] | 0 | 7 | 0 | 0 | 0 | 4 | 0 | 99.3 | 0 | 0
CNc1cc(-c2ccc3c(N)n[nH]c3c2)nc(N)n1 [GSK2224810] | 0 | 27 | 0 | 0 | 6 | 6 | 0 | 85 | 18 | 57
Cc1ccc(NC(=O)Nc2ccccc2F)cc1-c1ccc(C(=O)Nc2ccncc2)cc1 [GSK1398477] | 39 | 0 | 19 | 0 | 4 | 23 | 8 | 0 | 0 | 49
CNc1nc(-c2ccc3c(N)n[nH]c3c2)cc(N2C[C@@H](C(=O)NC3CCCCC3)OC[C@H]2C)n1 [GSK2375584] | 23 | 18 | 0 | 13 | 23 | 0 | 1 | 18 | 4 | 61
Cc1cnc(N)c(/C=C/c2cncc(C(=O)NCCc3ccc(Cl)cc3Cl)c2)c1.Cl [GSK190937] | 31 | 23 | 0 | 0 | 5 | 0 | 10 | 16 | 0 | 19
O=C(Nc1n[nH]c2nc(-c3cccs3)c(Br)cc12)C1CC1 [SB-735297] | 4 | 0 | 7 | 0 | 0 | 0 | 2 | 3 | 0 | 0
CC(=O)c1c(C)c2cnc(Nc3ccc(N4CCNCC4)cn3)nc2n(C2CCCC2)c1=O | 0 | 5 | 0 | 0 | 0 | 0 | 9 | 0 | 0 | 0
